Laboratory results taken from PubChem BioAssay (Tox21).
A number with no mark means an inactive call. Records with an inconclusive call do not appear. A call without a number means that no potency is given here. The source made the active and inactive calls. Unless noted, calls come from the whole dose curve; as a rule, active = well fitted curve in the direction sought with a large enough effect in the repeat runs; inconclusive = weak or mixed curves; inactive = no such curve, though single readings can be large; an effect the other way counts as inactive or inconclusive.

Assays:
[1] = Human pregnane X receptor (PXR) small molecule agonists, qHTS cell viability counter screen (AID 1346977); note: nearly all actives have a fitted effect of over 50% in size
In short: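 After a 5hr pre-incubation, PXR-Luc HepG2 cells received compounds plus positive control in DMSO and were kept 24hr at 37C. Cell viability was quantified by fluorescence from CellTiter-Fluor added for the final hour.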

[2] = Caspase-3/7 induction in HepG2 cells by small molecules, qHTS assay (AID 1346978); note: nearly all actives have a fitted effect of over 15% in size
In short: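 Wild-type HepG2 cells, 2,000/well, settled 5 hr at 37 C and 5% CO2, then compound-treated for 17 hr; caspase-3/7 activity read by luminescent Caspase-Glo 3/7 after 30 min at room temperature.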

[3] = Caspase-3/7 induction in CHO-K1 cells by small molecules, qHTS cell viability counter screen (AID 1346979); note: nearly all actives have a fitted effect of over 35% in size
In short: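 Multiplexed with Caspase-Glo 3/7 in CHO-K1 cells, this counter screen added CellTiter-Fluor after 16hr of compound exposure and recorded fluorescence 1hr later.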

[4] = Caspase-3/7 induction in CHO-K1 cells by small molecules, qHTS assay (AID 1346980); note: nearly all actives have a fitted effect of over 15% in size
In short: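 Wild-type CHO-K1 cells exposed to compounds for 17hr at 37 C, 5% CO2. Caspase-3/7 activity then measured by Caspase-Glo 3/7 luminescence after 30min at room temperature.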

[5] = Caspase-3/7 induction in HepG2 cells by small molecules, qHTS cell viability counter screen (AID 1346981); note: series mostly up to about 92 µM; nearly all actives have a fitted effect of over 30% in size
In short: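 HepG2, WT, 2,000 cells/well; 5 hr pre-incubation 37 C/5% CO2; compound pin-transferred from DMSO; 16 hr exposure; CellTiter-Fluor, 1 hr; fluorescence read.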

[6] = biological target: Nuclear receptor subfamily 1 group I member 2 (Homo sapiens) (UniProt O75469); assay: Human pregnane X receptor (PXR) small molecule agonists, qHTS assay (AID 1346982); note: nearly all actives have a fitted effect of over 35% in size; note: potency is the fitted concentration of half-maximal effect
In short: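 Luciferase signal from ONE-Glo (30 min, room temperature) measured activation of hPXR-driven CYP3A4 reporter expression in PXR-Luc HepG2 cells treated with compounds for 24 hr at 37 C.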

[7] = biological target: Acetylcholinesterase (Homo sapiens) (UniProt P22303); assay: Acetylcholinesterase (AChE) small molecule antagonists: enzyme-based qHTS assay (AID 1347397; calls by dose curve; note: nearly all actives have a fitted effect of over 55% in size; note: potency is the fitted concentration of half-maximal effect); conditions: Potency: AChE enzyme activity inhibition; outcome: AChE enzyme activity inhibition
In short: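 Enzyme inhibition was scored from DTNB-detected thiocholine formed by recombinant human AChE acting on acetylthiocholine. The 30 min compound preincubation and 10 min substrate reaction were both run at room temperature, with DMSO as vehicle control.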

[8] = biological target: Acetylcholinesterase (Homo sapiens) (UniProt P22303); assay: Acetylcholinesterase (AChE) small molecule antagonists: enzyme-based qHTS assay with human liver microsomes (AID 1347399; calls by dose curve; note: nearly all actives have a fitted effect of over 60% in size); conditions: Potency: qHTS inhibition; outcome: qHTS inhibition
In short: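 Recombinant human AChE (50 mU/mL in the enzyme mix) and human liver microsomes (0.25 mg/mL final) were preincubated with compound and NADPH (0.25 mg/mL final) for 30 min at 37 C. Acetylthiocholine/DTNB was then added; thiocholine was read colorimetrically after 10 min at room temperature.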

[9] = biological target: Cytochrome P450 2C19 (Homo sapiens) (UniProt P33261); assay: Cytochrome P450 Family 2 Subfamily C Member 19 (CYP2C19) small molecule antagonists: luciferase reporter qHTS assay (AID 1671197); note: nearly all actives have a fitted effect of over 65% in size; note: potency is the fitted concentration of half-maximal effect
In short: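 P450-Glo CYP2C19 screening system; proluciferin substrate; DMSO compound stocks; 10 min RT preincubation; NADPH regeneration, 1 h at 37C; luciferin detection reagent, 20 min RT; luminescence as RLU.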

[10] = biological target: Cytochrome P450 2C9 (Homo sapiens) (UniProt P11712); assay: Cytochrome P450 Family 2 Subfamily C Member 9 (CYP2C9) small molecule antagonists: luciferase reporter qHTS assay (AID 1671198); note: nearly all actives have a fitted effect of over 50% in size; note: potency is the fitted concentration of half-maximal effect
In short: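 P450-Glo proluciferin substrate with CYP2C9 enzyme; 10 min RT preincubation, then NADPH regeneration 1 h at 37C; luciferin detection reagent 20 min RT, luminescence in relative luminescence units.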

[11] = biological target: Cytochrome P450 1A2 (Homo sapiens) (UniProt P05177); assay: Cytochrome P450 Family 1 Subfamily A Member 2 (CYP1A2) small molecule antagonists: luciferase reporter qHTS assay (AID 1671199); note: nearly all actives have a fitted effect of over 50% in size; note: potency is the fitted concentration of half-maximal effect
In short: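 P450-Glo CYP1A2, 1536-well qHTS: enzyme/proluciferin substrate + cpd (DMSO), 10 min RT; NADPH regen, 1 h RT; detection reagent, 20 min; luminescence, RLU.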

[12] = biological target: Voltage-gated inwardly rectifying potassium channel KCNH2 (Homo sapiens) (UniProt Q12809); assay: Human Ether-a-go-go-Related Gene (hERG) channel small molecule antagonists: fluorescence cell-based qHTS assay (AID 1671200); note: nearly all actives have a fitted effect of over 50% in size; note: potency is the fitted concentration of half-maximal effect
In short: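 Cell line hERG-U2OS; dye FluxOR II, 1 h RT dark; Tl+ stimulus; ex 480/em 540 nm, read each second for 2 min.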

[13] = biological target: Cytochrome P450 3A4 (Homo sapiens) (UniProt P08684); assay: Cytochrome P450 Family 3 Subfamily A Member 4 (CYP3A4) small molecule antagonists: luciferase reporter qHTS assay (AID 1671201); note: nearly all actives have a fitted effect of over 50% in size; note: potency is the fitted concentration of half-maximal effect
In short: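 Room-temperature assay throughout: 10 min compound–enzyme/substrate preincubation, 1 h reaction after NADPH regeneration solution, 20 min detection. Luciferin formed from proluciferin substrate is quantified by luminescence.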

[14] = biological target: Acetylcholinesterase (Homo sapiens) (UniProt P22303); assay: Acetylcholinesterase (AChE) small molecule antagonists: colormetric cell-based qHTS assay (AID 1347395; calls by dose curve; note: nearly all actives have a fitted effect of over 30% in size; note: potency is the fitted concentration of half-maximal effect)
In short: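 In this cell-based qHTS, attached SH-SY5Y cells were treated with test chemicals for 30 min, after which acetylthiocholine hydrolysis was followed by DTNB colour development over 90 min at 37 C.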

[15] = biological target: Cytochrome P450 2D6 (Homo sapiens) (UniProt P10635); assay: Cytochrome P450 Family 2 Subfamily D Member 6 (CYP2D6) small molecule antagonists: luciferase reporter qHTS assay (AID 1671196); note: nearly all actives have a fitted effect of over 50% in size; note: potency is the fitted concentration of half-maximal effect
In short: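 Read-out is luminescence from luciferin formed by CYP2D6 turnover of a proluciferin substrate, recorded as relative luminescence units. Reactions ran 1 h at room temperature after NADPH regeneration solution was added.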

[16] = biological target: Acetylcholinesterase (Homo sapiens) (UniProt P22303); assay: Acetylcholinesterase (AChE) small molecule antagonists: fluorescence cell-based qHTS assay (AID 1347398; calls by dose curve; note: nearly all actives have a fitted effect of over 50% in size; note: potency is the fitted concentration of half-maximal effect); conditions: Potency: AChE activity; outcome: AChE activity
In short: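 Endogenous acetylcholinesterase of SH-SY5Y neuroblastoma cells is measured in situ. After overnight attachment and 30 min compound exposure, cells receive acetylthiocholine and Thiolite Green; fluorescence is read after 40 min at room temperature.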

[17] = biological target: Nuclear receptor subfamily 1 group I member 2 (Rattus norvegicus) (UniProt Q9R1A7); assay: Rat pregnane X receptor (rPXR) activation by small molecules, qHTS assay (AID 1346983); conditions: rPXR luciferase reporter cells, One-Glo luminescence, 24 h; hits give high values; note: nearly all actives have a fitted effect of over 20% in size
In short: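 Cell-based rPXR activation assay: rPXR cells, 2,000 per well, rested 5hr at 37 C, then exposed to compounds in DMSO for 24 hr at 37 C. Luciferase activity read by One-Glo luminescence after 30 min at room temperature.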

[18] = biological target: Nuclear receptor subfamily 1 group I member 2 (Homo sapiens) (UniProt O75469); assay: CYP3A4 induction through human pregnane X receptor (PXR) by small molecules, qHTS assay (AID 1346984); note: nearly all actives have a fitted effect of over 40% in size
In short: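 Luminescence readout: luciferase signal after One-Glo (30 min, room temperature), following 3 h at 37C with 3uM final Luciferin-IPA P450 substrate. Cells were DPX-2 (HepG2, PXR/CYP3A4-luc co-transfected) dosed for 24 h.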

[19] = biological target: Nuclear receptor subfamily 1 group I member 2 (Homo sapiens) (UniProt O75469); assay: Human pregnane X receptor (PXR) activation by small molecules, qHTS assay (AID 1346985); note: nearly all actives have a fitted effect of over 40% in size
In short: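 DPX-2 cells (HepG2 co-transfected with a PXR response element and a CYP3A4-promoter luciferase construct) were seeded at 2,000 per well, rested 5 hr at 37C, then exposed to DMSO-dissolved compounds for 24 hr. Activation was read as luciferase luminescence.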

Sequence of Cytochrome P450 2D6 (Homo sapiens) (P10635 whole entry, looked up): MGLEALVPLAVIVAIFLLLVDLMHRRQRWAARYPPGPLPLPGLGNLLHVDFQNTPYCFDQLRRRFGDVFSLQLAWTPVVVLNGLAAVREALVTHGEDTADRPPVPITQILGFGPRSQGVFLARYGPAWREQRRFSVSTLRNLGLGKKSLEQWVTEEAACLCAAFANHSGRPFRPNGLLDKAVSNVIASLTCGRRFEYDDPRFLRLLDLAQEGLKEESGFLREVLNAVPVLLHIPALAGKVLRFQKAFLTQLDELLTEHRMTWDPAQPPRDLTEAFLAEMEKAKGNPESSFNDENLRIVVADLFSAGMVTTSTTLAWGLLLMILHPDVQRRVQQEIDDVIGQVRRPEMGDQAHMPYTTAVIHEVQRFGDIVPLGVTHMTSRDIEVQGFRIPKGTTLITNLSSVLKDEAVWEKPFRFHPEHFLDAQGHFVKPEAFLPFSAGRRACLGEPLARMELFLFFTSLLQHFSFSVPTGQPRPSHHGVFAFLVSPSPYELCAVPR
Sequence of Cytochrome P450 2C19 (Homo sapiens) (P33261 whole entry, looked up): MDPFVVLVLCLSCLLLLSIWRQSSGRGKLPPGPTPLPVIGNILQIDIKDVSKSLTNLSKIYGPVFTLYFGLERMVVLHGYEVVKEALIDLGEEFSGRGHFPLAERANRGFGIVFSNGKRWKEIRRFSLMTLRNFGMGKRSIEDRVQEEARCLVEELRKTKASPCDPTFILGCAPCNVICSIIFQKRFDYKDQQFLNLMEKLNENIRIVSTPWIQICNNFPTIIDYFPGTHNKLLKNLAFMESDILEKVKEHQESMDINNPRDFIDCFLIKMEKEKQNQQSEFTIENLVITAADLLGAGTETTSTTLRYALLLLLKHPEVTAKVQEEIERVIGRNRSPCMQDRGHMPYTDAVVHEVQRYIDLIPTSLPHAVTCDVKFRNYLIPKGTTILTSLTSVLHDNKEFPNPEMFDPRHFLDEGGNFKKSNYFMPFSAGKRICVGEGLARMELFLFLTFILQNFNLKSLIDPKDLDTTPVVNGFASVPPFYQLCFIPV
Sequence of Voltage-gated inwardly rectifying potassium channel KCNH2 (Homo sapiens) (Q12809 whole entry, looked up): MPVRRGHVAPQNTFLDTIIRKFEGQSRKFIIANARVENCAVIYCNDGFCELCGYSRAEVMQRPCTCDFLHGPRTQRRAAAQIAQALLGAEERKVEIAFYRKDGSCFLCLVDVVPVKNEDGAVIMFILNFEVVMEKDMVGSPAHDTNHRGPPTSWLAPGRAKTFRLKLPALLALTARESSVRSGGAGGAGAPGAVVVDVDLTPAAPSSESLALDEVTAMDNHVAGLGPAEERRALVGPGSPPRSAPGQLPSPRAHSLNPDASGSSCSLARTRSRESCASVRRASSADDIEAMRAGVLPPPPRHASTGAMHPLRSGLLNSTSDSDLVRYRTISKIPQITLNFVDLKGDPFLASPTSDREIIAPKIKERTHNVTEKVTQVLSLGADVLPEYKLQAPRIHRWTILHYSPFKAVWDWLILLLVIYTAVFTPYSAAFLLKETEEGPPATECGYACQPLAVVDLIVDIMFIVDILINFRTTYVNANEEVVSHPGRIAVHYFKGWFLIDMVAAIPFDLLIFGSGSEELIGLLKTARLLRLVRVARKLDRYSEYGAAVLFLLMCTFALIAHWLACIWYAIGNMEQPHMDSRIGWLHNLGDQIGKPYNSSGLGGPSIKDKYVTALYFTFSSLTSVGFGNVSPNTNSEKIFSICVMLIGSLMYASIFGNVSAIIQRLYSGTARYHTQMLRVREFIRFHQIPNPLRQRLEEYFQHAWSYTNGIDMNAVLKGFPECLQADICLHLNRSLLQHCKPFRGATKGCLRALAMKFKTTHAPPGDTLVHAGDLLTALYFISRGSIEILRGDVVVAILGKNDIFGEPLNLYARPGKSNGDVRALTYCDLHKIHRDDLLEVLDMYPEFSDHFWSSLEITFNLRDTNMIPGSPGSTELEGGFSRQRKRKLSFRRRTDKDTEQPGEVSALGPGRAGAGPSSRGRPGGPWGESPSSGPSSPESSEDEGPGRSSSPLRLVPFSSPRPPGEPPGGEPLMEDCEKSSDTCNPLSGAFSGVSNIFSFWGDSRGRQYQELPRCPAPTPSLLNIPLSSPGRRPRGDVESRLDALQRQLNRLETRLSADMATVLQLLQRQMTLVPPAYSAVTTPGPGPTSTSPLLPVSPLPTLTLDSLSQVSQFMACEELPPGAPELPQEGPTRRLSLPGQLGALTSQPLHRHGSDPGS
Sequence of Cytochrome P450 1A2 (Homo sapiens) (P05177 whole entry, looked up): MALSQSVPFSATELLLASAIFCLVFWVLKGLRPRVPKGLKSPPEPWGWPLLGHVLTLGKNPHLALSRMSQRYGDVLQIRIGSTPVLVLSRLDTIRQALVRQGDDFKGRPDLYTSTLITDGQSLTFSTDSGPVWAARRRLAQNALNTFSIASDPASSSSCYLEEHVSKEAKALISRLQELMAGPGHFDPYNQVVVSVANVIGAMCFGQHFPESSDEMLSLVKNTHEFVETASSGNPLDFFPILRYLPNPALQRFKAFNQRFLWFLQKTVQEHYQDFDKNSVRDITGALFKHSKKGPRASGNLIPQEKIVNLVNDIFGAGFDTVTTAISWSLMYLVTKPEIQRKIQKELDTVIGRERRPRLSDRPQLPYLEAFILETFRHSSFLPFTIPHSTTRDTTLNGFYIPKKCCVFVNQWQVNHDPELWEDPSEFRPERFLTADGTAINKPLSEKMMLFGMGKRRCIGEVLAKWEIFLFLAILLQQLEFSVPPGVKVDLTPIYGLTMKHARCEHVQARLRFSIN
Sequence of Nuclear receptor subfamily 1 group I member 2 (Homo sapiens) (O75469 whole entry, looked up): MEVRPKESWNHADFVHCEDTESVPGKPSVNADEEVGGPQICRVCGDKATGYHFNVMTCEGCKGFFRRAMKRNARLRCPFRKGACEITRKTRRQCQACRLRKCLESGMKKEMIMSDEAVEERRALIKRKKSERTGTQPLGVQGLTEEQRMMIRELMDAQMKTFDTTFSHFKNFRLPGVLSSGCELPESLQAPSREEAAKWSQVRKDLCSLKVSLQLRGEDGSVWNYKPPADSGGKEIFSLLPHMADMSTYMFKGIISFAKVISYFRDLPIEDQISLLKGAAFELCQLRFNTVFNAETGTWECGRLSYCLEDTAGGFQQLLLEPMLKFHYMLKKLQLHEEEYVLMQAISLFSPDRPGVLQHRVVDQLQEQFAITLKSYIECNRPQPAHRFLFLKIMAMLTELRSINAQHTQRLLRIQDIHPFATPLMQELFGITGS
Sequence of Acetylcholinesterase (Homo sapiens) (P22303 whole entry, looked up): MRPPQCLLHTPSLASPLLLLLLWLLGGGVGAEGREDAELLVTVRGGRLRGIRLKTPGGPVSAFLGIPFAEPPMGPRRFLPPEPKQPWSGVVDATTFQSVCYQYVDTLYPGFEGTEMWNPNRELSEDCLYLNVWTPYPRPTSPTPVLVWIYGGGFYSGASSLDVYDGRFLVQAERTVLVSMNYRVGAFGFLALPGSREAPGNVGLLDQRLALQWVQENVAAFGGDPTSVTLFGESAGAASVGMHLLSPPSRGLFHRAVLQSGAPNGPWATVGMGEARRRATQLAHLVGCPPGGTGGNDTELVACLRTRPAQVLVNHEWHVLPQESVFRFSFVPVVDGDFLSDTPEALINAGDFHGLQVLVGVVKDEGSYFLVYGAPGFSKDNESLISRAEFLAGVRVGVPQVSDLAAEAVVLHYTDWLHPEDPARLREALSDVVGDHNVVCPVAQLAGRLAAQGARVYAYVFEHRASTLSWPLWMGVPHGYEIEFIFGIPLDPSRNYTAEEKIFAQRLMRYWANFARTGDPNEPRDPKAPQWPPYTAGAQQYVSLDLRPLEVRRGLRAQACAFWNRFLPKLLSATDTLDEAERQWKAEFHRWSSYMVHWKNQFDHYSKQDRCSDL
Sequence of Cytochrome P450 2C9 (Homo sapiens) (P11712 whole entry, looked up): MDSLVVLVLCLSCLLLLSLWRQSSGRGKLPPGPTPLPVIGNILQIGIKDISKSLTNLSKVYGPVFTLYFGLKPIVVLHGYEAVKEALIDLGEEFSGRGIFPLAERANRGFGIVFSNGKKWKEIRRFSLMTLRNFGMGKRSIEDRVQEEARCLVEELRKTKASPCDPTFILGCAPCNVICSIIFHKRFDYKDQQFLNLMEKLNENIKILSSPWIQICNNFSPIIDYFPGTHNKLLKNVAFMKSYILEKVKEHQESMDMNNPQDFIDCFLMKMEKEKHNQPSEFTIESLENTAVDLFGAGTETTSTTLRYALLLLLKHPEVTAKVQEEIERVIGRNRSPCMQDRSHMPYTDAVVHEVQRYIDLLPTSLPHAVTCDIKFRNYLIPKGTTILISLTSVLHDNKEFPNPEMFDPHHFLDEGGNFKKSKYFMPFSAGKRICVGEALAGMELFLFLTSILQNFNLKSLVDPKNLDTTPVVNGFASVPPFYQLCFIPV
Sequence of Cytochrome P450 3A4 (Homo sapiens) (P08684 whole entry, looked up): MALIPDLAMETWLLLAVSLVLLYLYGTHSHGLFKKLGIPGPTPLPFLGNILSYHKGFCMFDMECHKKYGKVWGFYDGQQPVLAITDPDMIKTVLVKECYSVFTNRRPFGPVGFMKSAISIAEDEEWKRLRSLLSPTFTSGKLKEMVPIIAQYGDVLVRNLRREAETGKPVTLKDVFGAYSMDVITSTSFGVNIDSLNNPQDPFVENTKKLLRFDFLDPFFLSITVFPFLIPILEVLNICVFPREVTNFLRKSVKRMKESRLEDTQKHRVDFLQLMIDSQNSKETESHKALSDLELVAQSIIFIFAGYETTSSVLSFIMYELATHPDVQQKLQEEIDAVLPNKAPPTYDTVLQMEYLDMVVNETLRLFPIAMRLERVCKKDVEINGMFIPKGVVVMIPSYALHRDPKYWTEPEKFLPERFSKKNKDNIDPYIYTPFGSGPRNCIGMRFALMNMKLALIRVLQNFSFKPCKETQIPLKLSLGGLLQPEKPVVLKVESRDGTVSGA

| SMILES | Potency [1] | outcome [2] | Potency [3] | outcome [4] | Potency [5] | Potency [6] | Potency [7] | Potency [8] | Potency [9] | Potency [10] | Potency [11] | Potency [12] | Potency [13] | Potency [14] | Potency [15] | Potency [16] | max activation [17] | Potency [18] | Potency [19] |
| --- | --- | --- | --- | --- | --- | --- | --- | --- | --- | --- | --- | --- | --- | --- | --- | --- | --- | --- | --- |
| CCOC(=O)C(Cl)Cc1cc(-n2nc(C)n(C(F)F)c2=O)c(F)cc1Cl (stereo not given) | inactive | inactive | inactive | inactive | inactive | inactive | inactive | inactive | 5.64 µM (active) | 7.1 µM (active) | 28.3 µM (active) | 24.5 µM (active) | 35.6 µM (active) | – | – | – | – | – | – |
| CCCN1CCC[C@@H]2Cc3[nH]ncc3C[C@H]21 | inactive | inactive | inactive | inactive | inactive | inactive | inactive | inactive | inactive | – | inactive | inactive | – | 27.5 µM (active) | 30.9 µM (active) | – | – | – | – |
| CCOP(=S)(OCC)Oc1ccc(Cl)cc1Cl | inactive | inactive | inactive | inactive | inactive | inactive | inactive | inactive | 0.399 µM (active) | – | 2.83 µM (active) | inactive | – | inactive | – | – | – | – | – |
| CCNP(=S)(OC)O/C(C)=C/C(=O)OC(C)C (stereo not given) | inactive | inactive | inactive | inactive | inactive | 9.69 µM (active) | inactive | inactive | 0.0894 µM (active) | – | 2.52 µM (active) | – | – | – | 31.7 µM (active) | inactive | – | – | – |
| O=[N+]([O-])CCO | inactive | inactive | inactive | inactive | inactive | inactive | inactive | inactive | inactive | – | inactive | inactive | inactive | inactive | inactive | – | – | – | – |
| CC[C@@H](CO)NC(=O)[C@@H]1C=C2c3cccc4c3c(cn4C)C[C@H]2N(C)C1 | inactive | inactive | inactive | inactive | inactive | – | 4.36 µM (active) | inactive | inactive | – | – | inactive | – | 2.45 µM (active) | – | 1.1 µM (active) | 4.36% | inactive | inactive |
| CN(CCO)CCO | inactive | inactive | inactive | inactive | inactive | inactive | – | inactive | inactive | inactive | – | inactive | – | inactive | – | inactive | – | – | – |
